Among the test systems are HT29 colon; SNB-75 CNS; SNB-19 CNS; U251 CNS; PC-3 prostate; SK-MEL-28 melanoma; SK-MEL-2 melanoma; SK-MEL-5 melanoma; LOX IMVI melanoma; UACC-62 melanoma.
Holding throughout (assay): NCI-60 one-dose screen, 48 h (100 = growth as untreated, 0 = no growth, -100 = all killed)
Holding throughout (conditions): 10 µM unless noted

Each structure is given as a SMILES string. About 83,000 compounds went through this panel and 20% of them were active in at least one assay; those are over-represented in the sample as a whole.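 Assay: single dose, 48 h. Readout: percent growth (0 = no net growth; negative = cell death). Active: <10.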 Unmarked numbers belong to inactive results. Calls of active or inactive are those of the source.

Turning to `CCOC(=O)c1sc(NCC(=O)Nc2cccc([N+](=O)[O-])c2)c(C(=O)OCC)c1C`, the growth with HT29 colon is -42.7% (active); in the assay on SNB-75 CNS, -37.6% (active); in the assay with SNB-19 CNS, -6.96% (active); in the assay with U251 CNS, -7.36% (active); in the assay with PC-3 prostate, -9.82% (active); in the assay on SK-MEL-28 melanoma it was -30.9% (active). Also, the growth in the assay on SK-MEL-2 melanoma was -24% (active).
For the compound `N#Cc1c(-c2ccc(Cl)cc2)nc(SCc2ccc([N+](=O)[O-])cc2)nc1N1CCNCC1`, the growth was 28.1% with SNB-75 CNS; 51.8% with SNB-19 CNS; -95.9% (active) in the assay with U251 CNS; -1.75% (active) with PC-3 prostate; 43.6% in the assay on SK-MEL-5 melanoma; -61.7% (active) with LOX IMVI melanoma. For the same compound, the growth in the assay on SK-MEL-28 melanoma is 8.08% (active); in the assay on SK-MEL-2 melanoma, -2.3% (active).
With `CN(C)c1ccc(/C=c2\sc3nc4ccccc4n3c2=O)cc1`, the growth with SNB-75 CNS is 105%; with SNB-19 CNS it was 99.3%; in the assay on U251 CNS, 102%; with PC-3 prostate, 106%; in the assay on SK-MEL-5 melanoma, 101%; with UACC-62 melanoma it was 96.5%. Moreover, the growth in the assay with LOX IMVI melanoma was 118%; in the assay with SK-MEL-28 melanoma, 103%; with SK-MEL-2 melanoma, 118%.
As to `COc1cc(-c2ccc3ncnc(NC(C)c4ccccc4)c3c2)cnc1OC` (stereo unspecified), the growth in the assay with SNB-75 CNS was 32.8%; in the assay with SNB-19 CNS, 48.7%; with U251 CNS it was 63.4%; in the assay with PC-3 prostate, 29.5%; in the assay with SK-MEL-5 melanoma it was 74.4%; in the assay on UACC-62 melanoma it was 63.4%. The values for the growth in the assay on LOX IMVI melanoma, in the assay on SK-MEL-28 melanoma and in the assay on SK-MEL-2 melanoma were 34.4%, 60.9% and 47.3%, respectively.
`Cn1c(SCC(=O)Nc2ccc(-c3nc4ccc([N+](=O)[O-])cc4[nH]3)cc2)nc2ccccc2c1=O`: the growth in the assay on SNB-75 CNS is 93.2%; in the assay with SNB-19 CNS, 85.8%; with U251 CNS, 92%; in the assay with PC-3 prostate, 68.7%; in the assay with SK-MEL-5 melanoma it was 84.8%; in the assay on UACC-62 melanoma, 75%. The values for the growth in the assay with SK-MEL-28 melanoma and with SK-MEL-2 melanoma were 79.4% and 90.7%, respectively.
With `Cn1cc(-c2cc(N)n3nc(-c4cn(C)c5ccc(F)cc45)cc3n2)c2cc(F)ccc21`, the growth with SNB-75 CNS was 109%; in the assay with SNB-19 CNS, 50.1%; with U251 CNS, -62.4% (active); in the assay on SK-MEL-5 melanoma it was 104%; with UACC-62 melanoma, 62.5%; in the assay with LOX IMVI melanoma, -61.9% (active). Further, the results for the growth in the assay with SK-MEL-28 melanoma and with SK-MEL-2 melanoma were 92.4% and 110%, respectively.
Take `CS(=O)(=O)c1ccc(-c2nc3ccccn3c2/C=N/Nc2nc(-c3ccc(Cl)cc3)cs2)cc1`: the growth in the assay with SNB-75 CNS is 120%; in the assay with SNB-19 CNS, 107%; with U251 CNS it was 108%; in the assay on PC-3 prostate, 102%; in the assay on SK-MEL-5 melanoma, 91.7%; with UACC-62 melanoma, 102%. For the same compound, the growth was 122% in the assay with LOX IMVI melanoma, 93.1% in the assay on SK-MEL-28 melanoma and 102% with SK-MEL-2 melanoma.
Regarding `C#C[C@]1(O)CC[C@H]2[C@@H]3CC=C4c5sc(Nc6ccc(Cl)cn6)nc5CC[C@]4(C)[C@H]3CC[C@@]21C`, the growth in the assay on SNB-75 CNS is -0.325% (active); in the assay on SNB-19 CNS, 54.5%; in the assay with U251 CNS it was 19.1%; in the assay with PC-3 prostate, 29.9%; in the assay with SK-MEL-5 melanoma, 84%; in the assay on UACC-62 melanoma it was 28.3%. The growth is 0.11% (active) with LOX IMVI melanoma, -27% (active) with SK-MEL-28 melanoma and -13.4% (active) in the assay with SK-MEL-2 melanoma.
For `CCOc1ccc([C@H]2C(C(=O)c3ccc(Cl)cc3)C3(N[C@@H]2c2ccccc2)C(=O)Nc2ccc(Br)cc23)cc1` (stereo partly specified), the growth in the assay on SNB-75 CNS was 26.9%; in the assay on SNB-19 CNS, 47.6%; in the assay on U251 CNS it was 13.5%; in the assay with PC-3 prostate, 13.8%; in the assay on SK-MEL-5 melanoma, 47.8%; in the assay with UACC-62 melanoma it was 51.4%. Besides, the results for the growth in the assay on LOX IMVI melanoma, in the assay with SK-MEL-28 melanoma and with SK-MEL-2 melanoma were -36.2% (active), 75.2% and 56.6%, respectively.
Turning to `O=C1Nc2ccc(Cl)cc2/C1=C/c1ccc(OCC(=O)c2ccc(Br)cc2)cc1`, the growth in the assay with SNB-75 CNS was 75.7%; in the assay on SNB-19 CNS it was 89.7%; in the assay with U251 CNS, 98.3%; in the assay on PC-3 prostate, 81.8%; in the assay on SK-MEL-5 melanoma, 96.9%; with UACC-62 melanoma it was 83.4%. For the same compound, the growth with LOX IMVI melanoma is 108%; with SK-MEL-28 melanoma, 99.3%; with SK-MEL-2 melanoma, 113%.
For `CC(C)(C)Nc1nc2c(OCCc3ccccc3)cccn2c1-c1cccc(F)c1`, the growth in the assay with SNB-75 CNS is 33.2%; with SNB-19 CNS, 20.4%; in the assay on U251 CNS it was -43.8% (active); with PC-3 prostate, -4.7% (active); with SK-MEL-5 melanoma, -82.4% (active); in the assay on UACC-62 melanoma, -7.68% (active). For the same compound, the growth in the assay on LOX IMVI melanoma is -83.1% (active); in the assay on SK-MEL-28 melanoma it was 15%; in the assay with SK-MEL-2 melanoma, -81.2% (active).
With `CN(C)CCCOc1c2ccc(Cl)cc2nc2c1oc1ccccc12`, the growth was -18.6% (active) with SNB-75 CNS; 5.62% (active) in the assay with SNB-19 CNS; 4.05% (active) in the assay on U251 CNS; 5.27% (active) with PC-3 prostate; -97.9% (active) with SK-MEL-5 melanoma; -73.8% (active) in the assay on UACC-62 melanoma. In addition, the growth was -84.8% (active) with LOX IMVI melanoma, -76.4% (active) in the assay with SK-MEL-28 melanoma and -87.6% (active) in the assay with SK-MEL-2 melanoma.
With `Oc1c(Cl)cc(Cl)c2ccc(CN3CCCCC3)nc12`, the growth was 83.3% in the assay with SNB-75 CNS; 44.1% in the assay with SNB-19 CNS; 30.6% with U251 CNS; 56.8% in the assay with PC-3 prostate; 33.1% with SK-MEL-5 melanoma; 31.7% with LOX IMVI melanoma. Moreover, the growth is 28.7% with SK-MEL-28 melanoma and 84.1% in the assay on SK-MEL-2 melanoma.

The record behind these values is PubChem BioAssay (NCI).
